# Measured values from PubChem BioAssay (NCI).
# Compounds without any hit were thinned out: in the full panel of roughly 83,000, 20% have a hit.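 Growth was measured after 48 h exposure to one concentration of compound in 96-well plates. Values under 10 count as active.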 A number with no mark means an inactive call. Activity calls are given as the source filed them.
# Assays:
# Experiment in all cases: NCI-60 one-dose screen, 48 h (100 = growth as untreated, 0 = no growth, -100 = all killed)
# Details in all cases: 10 µM unless noted
# SR leukemia = test system: SR leukemia
# RPMI-8226 leukemia = test system: RPMI-8226 leukemia
# OVCAR-8 ovarian = test system: OVCAR-8 ovarian
# OVCAR-5 ovarian = test system: OVCAR-5 ovarian
# OVCAR-4 ovarian = test system: OVCAR-4 ovarian
# SK-OV-3 ovarian = test system: SK-OV-3 ovarian
# IGROV1 ovarian = test system: IGROV1 ovarian
# OVCAR-3 ovarian = test system: OVCAR-3 ovarian
# HS 578T breast = test system: HS 578T breast
# NCI/ADR-RES ovarian = test system: NCI/ADR-RES ovarian
Structure (SMILES),growth (SR leukemia),growth (RPMI-8226 leukemia),growth (OVCAR-8 ovarian),growth (OVCAR-5 ovarian),growth (OVCAR-4 ovarian),growth (SK-OV-3 ovarian),growth (IGROV1 ovarian),growth (OVCAR-3 ovarian),growth (HS 578T breast),growth (NCI/ADR-RES ovarian)
COc1cc(C2CC(c3ccccc3)=NN2C=O)ccc1Oc1nc2c(c(=O)n(C)c(=O)n2C)n1C (stereo unspecified),67.4%,61.1%,91.3%,97.6%,65.3%,125%,77.7%,103%,75.8%,57.9%
NNC(=O)CSc1nc2scc(-c3ccccc3)c2c(=O)n1-c1ccccc1,83%,109%,123%,98%,92.8%,120%,102%,99.5%,89.2%,103%
Clc1cccc(CNc2c3ccccc3nc3ccccc23)c1,-3.9% (active),-23.5% (active),31.1%,32.4%,18.8%,63.9%,16.5%,57.7%,53.7%,26.3%
CC(C)(C)c1ccc(C(=O)Nc2sc3cc(O)ccc3c2C(N)=O)cc1,33.7%,5.05% (active),81.2%,99.3%,72.1%,115%,57.9%,90.8%,96.1%,71.7%
O=C1CCCN1C(O)CCN(Cc1ccccc1)Cc1ccc(Cl)cc1 (stereo unspecified),83%,98.5%,96.7%,99.2%,103%,101%,100%,108%,104%,106%
O=C(NNC(=O)c1cccc(Cl)c1)c1ccccc1,85.8%,101%,106%,103%,103%,114%,115%,115%,105%,111%
CCCCCCCCCCCCCCCCCC(=O)OCCCCCCCCCCCCC,116%,95%,109%,113%,113%,114%,106%,114%,122%,–
CC(C)c1cccc(C#N)c1,97.1%,106%,95.1%,112%,101%,106%,115%,111%,101%,91%
CCOC(OCC)c1cnc2nc(NC(C)=O)[nH]c(=O)c2n1,99.9%,106%,102%,101%,107%,106%,101%,113%,102%,–
CCCCCCCC/C=C\CCCCCCCC(=O)OCCCCCC,105%,104%,100%,117%,113%,99.3%,108%,113%,105%,–
CNC(=O)OC1C(O[C@H]2C[C@H]3[C@@H]4CC=C5C[C@@H](O)CC[C@]5(C)[C@H]4CC[C@]3(C)[C@H]2[C@H](C)C(=O)CCC(C)C)OCC(O)C1OC1OCC(O)C(O)C1OC(=O)c1ccc(OC)cc1 (stereo partly specified),1.47% (active),-25.5% (active),35.5%,38.8%,55.8%,-20.6% (active),28.3%,62.7%,-5.93% (active),82.8%
Nc1nc(N)c2cc(NCc3ccc(Cl)c(Cl)c3)ccc2n1,-53.9% (active),-42% (active),-78.8% (active),-92.5% (active),-86.9% (active),-99.7% (active),-58.8% (active),-95.3% (active),-48.6% (active),–
COc1cc2ncnc(Nc3ccc(S(=O)(=O)Nc4cc(C)on4)cc3)c2cc1OCCCN1CCN(c2ccc([N+](=O)[O-])cc2)CC1,114%,109%,104%,106%,111%,99%,108%,103%,101%,106%
COc1cc(CN(c2ccc(C)cc2)C2OC(=O)c3ccccc32)cc(OC)c1OC (stereo unspecified),-6.82% (active),85.4%,50.1%,40.3%,65.9%,-6.21% (active),46.2%,6.21% (active),59.5%,-16.7% (active)
COC(=O)OC1C(O[C@H]2C[C@H]3[C@@H]4CC=C5C[C@@H](O)CC[C@]5(C)[C@H]4CC[C@]3(C)[C@H]2[C@H](C)C(=O)CCC(C)C)OCC(O)C1OC1OCC(O)C(O)C1OC(=O)c1ccc(OC)cc1 (stereo partly specified),2.6% (active),-40.7% (active),26.8%,31.2%,57.1%,-44.5% (active),29.5%,58.1%,-16.5% (active),70.5%
FC(F)(F)c1nn[nH]n1,104%,89.5%,105%,108%,111%,107%,118%,104%,111%,–
CC(CN1CCN(CC(C)Nc2ccnc3cc(Cl)ccc23)CC1)Nc1ccnc2cc(Cl)ccc12 (stereo unspecified),-44.1% (active),-32.2% (active),6.74% (active),57.2%,3.26% (active),97.2%,28.2%,-7.9% (active),9.67% (active),–
N=C(N)c1ccc(-c2ccc(-c3cccs3)s2)cc1F,-23.8% (active),-48.1% (active),-44.4% (active),-83.6% (active),-59.1% (active),-100% (active),-70.6% (active),-77.2% (active),-28.1% (active),-57.4% (active)
CC(=O)Oc1c(Cl)c(Cl)c(Cl)c(Cl)c1Cl,106%,73.4%,92.6%,100%,90.3%,91.4%,92%,107%,106%,93.4%
CCOC(=O)C#Cc1c(C(=O)OCC)nnn1[C@@H]1O[C@H](COC(C)=O)[C@@H](OC(C)=O)[C@H]1OC(C)=O,22.8%,94.8%,94.1%,100%,104%,109%,91.5%,62.1%,96.2%,104%
CCOC(=O)C(CCCCC(NC(C)=O)(C(=O)OCC)C(=O)OCC)(NC(C)=O)C(=O)OCC,99.8%,103%,107%,103%,107%,96.9%,106%,107%,104%,98.4%
COC1(OC)C2(Cl)CCC1(Cl)C(Cl)=C2Cl,98.6%,103%,94.6%,105%,103%,104%,106%,112%,99.9%,–
CCS(=O)(=O)Nc1cccc(Nc2c3cccc(C)c3nc3c(C)cccc23)c1OC,5.24% (active),15.8%,24%,21%,83.5%,30.6%,36.2%,47.2%,61.2%,41.7%
COc1cc2c(=O)n(CCCN(C)C)c3c4cc[nH]c4ncc3c2cc1OC,15.7%,22.2%,27.8%,71%,34.7%,42.8%,45.2%,49.1%,65%,89.4%
COc1ccc2nc(C)cc(Sc3nc4ccccc4s3)c2c1,-48% (active),-39.5% (active),36.5%,61.2%,25.8%,80.5%,22.2%,22.2%,62.1%,29.1%
O=C(c1ccccc1)c1cccc(C(Br)Br)c1,43.8%,84.4%,93.7%,125%,95.4%,94%,70.5%,97.5%,94.5%,–
O=[N+]([O-])c1ccc(SSc2ccc([N+](=O)[O-])cc2Cl)c(Cl)c1,84.5%,80%,100%,126%,83%,104%,69.6%,101%,90.5%,–
O=C1OC(/C=C/c2ccccc2)=NC/1=C/c1ccccc1[N+](=O)[O-],90.8%,91.9%,96.8%,99.1%,94.2%,101%,79.6%,98.4%,107%,96.4%
